What all share (experiment): DAPPL (digital affinity profiling via proximity ligation, sequencing); 10 mM Tris-HCl pH 7.5, 50 mM NaCl, 1 mM DTT, 4% glycerol, room temperature, 30 min; GST-TFs on glutathione beads, 16-mer random dsDNA library, 0.1% formaldehyde crosslink after washing; high values mean tight binding
The target in experiment [1] is T1, FEV (Homo sapiens, UniProt Q99581 1-238).
T1 sequence: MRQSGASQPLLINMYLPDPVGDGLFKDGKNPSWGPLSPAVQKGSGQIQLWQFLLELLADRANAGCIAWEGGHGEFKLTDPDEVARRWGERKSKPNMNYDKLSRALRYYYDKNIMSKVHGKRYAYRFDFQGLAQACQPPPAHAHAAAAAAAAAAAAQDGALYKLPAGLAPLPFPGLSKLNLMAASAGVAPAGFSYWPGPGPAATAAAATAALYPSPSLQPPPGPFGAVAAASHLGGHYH
Particulars: protein: recombinant; tags: N-terminal GST; dsDNA, one strand shown. Put shortly:
(§1)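 Human transcription factors were made in yeast as GST fusions, captured on glutathione beads and barcoded with DNA. With a tag-only sample included, the pool was incubated with 200 nmole of a random double-stranded 16-mer DNA library in Tris/NaCl/DTT/glycerol buffer at room temperature for 30 min, then crosslinked with 0.1% formaldehyde after washing, ligated by proximity, amplified and sequenced. For binding signal, each hexamer's read frequency for a factor is divided by its frequency for the tag-only sample.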

The target in experiment [2] is ETV5 (Homo sapiens, UniProt P41161 1-510). Particulars: protein: recombinant; tags: N-terminal GST; dsDNA, one strand shown. An outline of the steps:
as §1

The target in experiment [3] is HSF1 (Homo sapiens, UniProt Q00613 1-529). Particulars: protein: recombinant; tags: N-terminal GST; chain copies: 3; dsDNA, one strand shown. Put shortly: as §1
Sequence of HSF1 (Q00613 whole entry): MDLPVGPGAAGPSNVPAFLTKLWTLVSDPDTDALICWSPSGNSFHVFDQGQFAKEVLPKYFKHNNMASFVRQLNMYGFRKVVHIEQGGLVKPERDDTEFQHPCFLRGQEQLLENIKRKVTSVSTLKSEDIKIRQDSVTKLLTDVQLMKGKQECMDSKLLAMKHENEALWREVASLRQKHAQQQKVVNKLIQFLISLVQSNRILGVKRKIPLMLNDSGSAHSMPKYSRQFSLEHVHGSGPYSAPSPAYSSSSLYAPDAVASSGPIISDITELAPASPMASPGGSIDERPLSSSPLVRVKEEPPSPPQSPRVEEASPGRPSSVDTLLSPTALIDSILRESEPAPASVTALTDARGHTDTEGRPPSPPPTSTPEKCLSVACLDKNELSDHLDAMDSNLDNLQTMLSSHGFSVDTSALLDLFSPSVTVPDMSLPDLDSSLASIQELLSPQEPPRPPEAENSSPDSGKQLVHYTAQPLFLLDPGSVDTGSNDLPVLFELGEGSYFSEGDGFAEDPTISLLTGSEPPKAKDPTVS
Experiment [4] has as its target T2, SPIC (Homo sapiens, UniProt Q8N5J4 1-248).
T2 sequence: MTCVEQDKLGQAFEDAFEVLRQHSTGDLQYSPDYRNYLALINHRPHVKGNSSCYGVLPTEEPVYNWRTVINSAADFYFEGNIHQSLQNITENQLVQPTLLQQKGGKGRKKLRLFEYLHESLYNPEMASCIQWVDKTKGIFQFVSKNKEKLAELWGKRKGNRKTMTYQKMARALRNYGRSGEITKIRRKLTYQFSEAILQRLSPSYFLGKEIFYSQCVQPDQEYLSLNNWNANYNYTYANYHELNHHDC
Particulars: protein: recombinant; tags: N-terminal GST; dsDNA, one strand shown. Put shortly: as §1

The target in experiment [5] is ELF4 (Homo sapiens, UniProt Q99607 1-663). Particulars: protein: recombinant; tags: N-terminal GST; dsDNA, one strand shown. Put shortly:
as §1

Experiment [6] addresses T3, ELK4 (Homo sapiens, UniProt P28324-2 1-405).
T3 sequence: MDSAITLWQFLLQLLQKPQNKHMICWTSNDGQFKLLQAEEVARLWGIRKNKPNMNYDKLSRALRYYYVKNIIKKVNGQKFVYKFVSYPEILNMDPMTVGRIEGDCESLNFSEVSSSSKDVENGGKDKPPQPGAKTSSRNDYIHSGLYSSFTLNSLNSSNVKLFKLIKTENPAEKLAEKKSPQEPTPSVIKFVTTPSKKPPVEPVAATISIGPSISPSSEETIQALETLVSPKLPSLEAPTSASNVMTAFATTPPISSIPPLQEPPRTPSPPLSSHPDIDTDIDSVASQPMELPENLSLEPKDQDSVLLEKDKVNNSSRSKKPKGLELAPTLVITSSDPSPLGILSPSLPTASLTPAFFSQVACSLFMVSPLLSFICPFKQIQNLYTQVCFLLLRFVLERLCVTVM
Particulars: protein: recombinant; tags: N-terminal GST; dsDNA, one strand shown. An outline of the steps:
as §1

The target of experiment [7] is T4, ETV2 (Homo sapiens, UniProt O00321 1-342).
T4 sequence: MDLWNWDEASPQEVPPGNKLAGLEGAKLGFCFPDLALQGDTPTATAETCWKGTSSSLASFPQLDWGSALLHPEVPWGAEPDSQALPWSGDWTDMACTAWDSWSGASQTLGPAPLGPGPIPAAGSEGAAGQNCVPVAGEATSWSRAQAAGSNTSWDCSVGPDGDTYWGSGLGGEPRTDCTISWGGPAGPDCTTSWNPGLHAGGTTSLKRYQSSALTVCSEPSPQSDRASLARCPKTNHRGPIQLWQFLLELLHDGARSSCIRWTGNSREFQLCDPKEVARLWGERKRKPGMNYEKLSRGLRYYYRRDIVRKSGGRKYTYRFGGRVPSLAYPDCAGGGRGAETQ
The following applies: protein: recombinant; tags: N-terminal GST; dsDNA, one strand shown. Put shortly: as §1

Experiment [8] deals with T5, ELF3 (Homo sapiens, UniProt P78545 1-371).
T5 sequence: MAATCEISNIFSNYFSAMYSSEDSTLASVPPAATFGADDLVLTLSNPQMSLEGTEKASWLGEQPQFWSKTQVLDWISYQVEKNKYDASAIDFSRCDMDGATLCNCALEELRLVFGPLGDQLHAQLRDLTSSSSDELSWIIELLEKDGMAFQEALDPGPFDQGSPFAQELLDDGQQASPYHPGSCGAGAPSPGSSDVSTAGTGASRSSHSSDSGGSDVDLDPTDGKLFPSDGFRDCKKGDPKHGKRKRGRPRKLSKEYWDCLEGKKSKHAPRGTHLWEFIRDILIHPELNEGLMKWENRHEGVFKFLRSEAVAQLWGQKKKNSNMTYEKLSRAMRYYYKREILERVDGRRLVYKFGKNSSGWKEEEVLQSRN
Particulars: protein: recombinant; tags: N-terminal GST; dsDNA, one strand shown. An outline of the steps:
as §1

The target of experiment [9] is CRX (Homo sapiens, UniProt O43186 1-299). Particulars: protein: recombinant; tags: N-terminal GST; dsDNA, one strand shown. An outline of the steps: as §1
Sequence of CRX (O43186 whole entry): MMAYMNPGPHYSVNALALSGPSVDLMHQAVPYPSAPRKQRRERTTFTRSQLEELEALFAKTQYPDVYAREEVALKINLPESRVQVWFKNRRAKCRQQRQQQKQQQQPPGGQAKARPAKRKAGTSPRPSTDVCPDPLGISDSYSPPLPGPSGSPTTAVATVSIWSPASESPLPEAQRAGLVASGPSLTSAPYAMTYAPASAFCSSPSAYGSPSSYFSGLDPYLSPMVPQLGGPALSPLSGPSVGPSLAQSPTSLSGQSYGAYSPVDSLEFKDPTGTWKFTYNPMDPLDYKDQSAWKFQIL
The target of experiment [10] is ETV1 (Homo sapiens, UniProt P50549 1-477). The following applies: protein: recombinant; tags: N-terminal GST; dsDNA, one strand shown. An outline of the steps: as §1
Sequence of ETV1 (P50549 whole entry): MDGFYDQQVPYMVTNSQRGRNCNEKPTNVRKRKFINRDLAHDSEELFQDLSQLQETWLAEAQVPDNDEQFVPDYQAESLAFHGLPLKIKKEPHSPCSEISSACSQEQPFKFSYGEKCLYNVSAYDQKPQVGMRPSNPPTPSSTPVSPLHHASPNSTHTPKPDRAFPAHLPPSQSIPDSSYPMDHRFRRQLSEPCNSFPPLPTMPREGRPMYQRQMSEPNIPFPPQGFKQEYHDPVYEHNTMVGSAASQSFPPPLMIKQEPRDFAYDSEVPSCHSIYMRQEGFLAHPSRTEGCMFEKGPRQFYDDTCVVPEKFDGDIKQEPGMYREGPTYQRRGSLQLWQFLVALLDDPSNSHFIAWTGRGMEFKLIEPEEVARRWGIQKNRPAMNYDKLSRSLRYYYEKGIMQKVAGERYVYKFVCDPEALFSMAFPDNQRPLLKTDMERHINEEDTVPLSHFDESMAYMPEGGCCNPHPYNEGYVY
In experiment [11] the target is T6, ERF (Homo sapiens, UniProt P50548 1-548).
T6 sequence: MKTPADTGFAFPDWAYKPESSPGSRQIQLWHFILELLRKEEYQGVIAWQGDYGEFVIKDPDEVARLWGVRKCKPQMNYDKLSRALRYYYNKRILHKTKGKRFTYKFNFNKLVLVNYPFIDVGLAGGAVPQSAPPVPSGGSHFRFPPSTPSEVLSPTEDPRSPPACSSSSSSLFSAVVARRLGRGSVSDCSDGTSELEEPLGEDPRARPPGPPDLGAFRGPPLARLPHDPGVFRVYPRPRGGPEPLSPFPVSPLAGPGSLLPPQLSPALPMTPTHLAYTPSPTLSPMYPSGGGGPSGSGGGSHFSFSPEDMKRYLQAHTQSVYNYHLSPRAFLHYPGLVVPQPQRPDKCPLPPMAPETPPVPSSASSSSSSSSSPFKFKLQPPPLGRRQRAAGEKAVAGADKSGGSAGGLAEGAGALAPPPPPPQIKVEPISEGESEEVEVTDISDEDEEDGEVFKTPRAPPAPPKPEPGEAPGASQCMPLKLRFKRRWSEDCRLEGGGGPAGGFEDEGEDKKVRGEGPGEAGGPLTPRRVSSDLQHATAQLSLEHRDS
The following applies: protein: recombinant; tags: N-terminal GST; dsDNA, one strand shown. An outline of the steps: as §1

Experiment [12] concerns the target T7, ETV3L (Homo sapiens, UniProt Q6ZN32 1-361).
T7 sequence: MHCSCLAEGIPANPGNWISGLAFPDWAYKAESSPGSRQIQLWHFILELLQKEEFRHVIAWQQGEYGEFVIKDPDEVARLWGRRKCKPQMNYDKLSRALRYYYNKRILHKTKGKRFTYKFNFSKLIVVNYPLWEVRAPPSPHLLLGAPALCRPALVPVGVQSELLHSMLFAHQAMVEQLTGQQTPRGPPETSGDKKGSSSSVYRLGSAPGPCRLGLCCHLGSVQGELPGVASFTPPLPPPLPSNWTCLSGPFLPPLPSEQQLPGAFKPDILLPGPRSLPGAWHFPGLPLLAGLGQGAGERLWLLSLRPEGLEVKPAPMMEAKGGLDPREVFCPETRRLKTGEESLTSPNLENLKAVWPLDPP
The following applies: protein: recombinant; tags: N-terminal GST; dsDNA, one strand shown. Put shortly:
as §1

The target of experiment [13] is T8, ETS2 (Homo sapiens, UniProt P15036 1-469).
T8 sequence: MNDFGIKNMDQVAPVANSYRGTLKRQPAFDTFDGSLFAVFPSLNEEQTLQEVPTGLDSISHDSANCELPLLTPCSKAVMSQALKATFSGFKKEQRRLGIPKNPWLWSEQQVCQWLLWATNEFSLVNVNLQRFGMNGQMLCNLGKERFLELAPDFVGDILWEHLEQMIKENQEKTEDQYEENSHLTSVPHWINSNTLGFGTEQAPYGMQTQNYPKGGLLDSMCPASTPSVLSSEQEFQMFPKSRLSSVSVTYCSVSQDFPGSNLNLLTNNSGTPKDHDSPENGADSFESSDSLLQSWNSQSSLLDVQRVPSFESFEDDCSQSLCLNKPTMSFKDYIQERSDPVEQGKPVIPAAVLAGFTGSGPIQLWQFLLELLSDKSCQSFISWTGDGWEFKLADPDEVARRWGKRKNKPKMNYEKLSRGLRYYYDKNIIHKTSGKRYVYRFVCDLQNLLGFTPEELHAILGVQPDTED
Particulars: protein: recombinant; tags: N-terminal GST; dsDNA, one strand shown. An outline of the steps:
as §1

Experiment [14] deals with T9, SPDEF (Homo sapiens, UniProt O95238 1-335).
T9 sequence: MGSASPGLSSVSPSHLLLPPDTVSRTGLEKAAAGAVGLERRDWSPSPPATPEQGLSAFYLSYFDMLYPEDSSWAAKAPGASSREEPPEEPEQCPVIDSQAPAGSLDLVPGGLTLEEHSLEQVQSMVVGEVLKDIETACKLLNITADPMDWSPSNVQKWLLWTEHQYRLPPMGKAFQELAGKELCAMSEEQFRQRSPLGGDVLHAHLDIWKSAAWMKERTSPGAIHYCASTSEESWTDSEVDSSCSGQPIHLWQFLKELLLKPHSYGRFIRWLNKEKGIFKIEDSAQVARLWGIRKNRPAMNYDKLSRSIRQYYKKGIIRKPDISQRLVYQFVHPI
Particulars: protein: recombinant; tags: N-terminal GST; dsDNA, one strand shown. Put shortly:
as §1

Experiment [15] addresses T10, ETV7 (Homo sapiens, UniProt Q9Y603 1-341).
T10 sequence: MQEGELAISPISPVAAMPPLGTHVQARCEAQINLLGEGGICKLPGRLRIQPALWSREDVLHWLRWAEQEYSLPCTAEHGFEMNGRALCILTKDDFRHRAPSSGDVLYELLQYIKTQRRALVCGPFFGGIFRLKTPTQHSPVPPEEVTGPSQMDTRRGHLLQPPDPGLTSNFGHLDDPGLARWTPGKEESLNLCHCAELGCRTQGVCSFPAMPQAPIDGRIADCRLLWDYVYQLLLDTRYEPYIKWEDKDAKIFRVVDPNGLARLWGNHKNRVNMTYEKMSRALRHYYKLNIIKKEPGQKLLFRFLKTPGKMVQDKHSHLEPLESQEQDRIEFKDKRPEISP
The following applies: protein: recombinant; tags: N-terminal GST; dsDNA, one strand shown. Put shortly:
as §1

The target in experiment [16] is T11, ELF5 (Homo sapiens, UniProt Q9UKW6-2 1-255).
T11 sequence: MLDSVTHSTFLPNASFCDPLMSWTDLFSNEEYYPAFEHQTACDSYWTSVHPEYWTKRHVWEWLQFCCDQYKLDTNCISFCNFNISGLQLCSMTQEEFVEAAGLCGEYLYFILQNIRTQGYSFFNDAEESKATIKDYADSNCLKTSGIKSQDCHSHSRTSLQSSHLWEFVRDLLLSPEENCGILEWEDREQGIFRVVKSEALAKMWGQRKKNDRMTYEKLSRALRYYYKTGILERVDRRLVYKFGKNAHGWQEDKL
The following applies: protein: recombinant; tags: N-terminal GST; dsDNA, one strand shown. Put shortly: as §1

Experiment [17] deals with T12, ETV3 (Homo sapiens, UniProt P41162-2 1-143).
T12 sequence: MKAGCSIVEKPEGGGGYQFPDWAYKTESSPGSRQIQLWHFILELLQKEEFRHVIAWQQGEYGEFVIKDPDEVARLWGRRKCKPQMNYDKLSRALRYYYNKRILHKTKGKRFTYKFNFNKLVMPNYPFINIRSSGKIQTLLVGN
Particulars: protein: recombinant; tags: N-terminal GST; dsDNA, one strand shown. An outline of the steps: as §1

Experiment [18] has as its target ETV6 (Homo sapiens, UniProt P41212 1-452). Particulars: protein: recombinant; tags: N-terminal GST; dsDNA, one strand shown. Put shortly: as §1

Results on one sequence are retold here after publication PMC7862700, “An all-to-all approach to the identification of sequence-specific readers for epigenetic DNA modifications on cytosine”.

Sequence of ETV5 (P41161 whole entry): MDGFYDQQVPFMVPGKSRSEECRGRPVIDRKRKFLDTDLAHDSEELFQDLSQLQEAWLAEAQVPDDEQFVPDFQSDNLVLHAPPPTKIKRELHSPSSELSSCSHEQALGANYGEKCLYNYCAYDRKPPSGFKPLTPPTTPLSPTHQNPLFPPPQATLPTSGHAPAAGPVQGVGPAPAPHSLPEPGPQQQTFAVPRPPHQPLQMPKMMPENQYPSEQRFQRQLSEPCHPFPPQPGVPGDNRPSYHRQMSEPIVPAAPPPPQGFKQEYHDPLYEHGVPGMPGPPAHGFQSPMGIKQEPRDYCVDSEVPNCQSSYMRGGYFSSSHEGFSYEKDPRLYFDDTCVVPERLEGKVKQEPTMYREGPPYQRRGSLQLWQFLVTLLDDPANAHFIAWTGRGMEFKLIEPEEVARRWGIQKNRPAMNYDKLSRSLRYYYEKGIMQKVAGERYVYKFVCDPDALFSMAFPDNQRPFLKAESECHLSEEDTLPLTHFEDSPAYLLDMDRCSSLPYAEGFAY
Sequence of ELF4 (Q99607 whole entry): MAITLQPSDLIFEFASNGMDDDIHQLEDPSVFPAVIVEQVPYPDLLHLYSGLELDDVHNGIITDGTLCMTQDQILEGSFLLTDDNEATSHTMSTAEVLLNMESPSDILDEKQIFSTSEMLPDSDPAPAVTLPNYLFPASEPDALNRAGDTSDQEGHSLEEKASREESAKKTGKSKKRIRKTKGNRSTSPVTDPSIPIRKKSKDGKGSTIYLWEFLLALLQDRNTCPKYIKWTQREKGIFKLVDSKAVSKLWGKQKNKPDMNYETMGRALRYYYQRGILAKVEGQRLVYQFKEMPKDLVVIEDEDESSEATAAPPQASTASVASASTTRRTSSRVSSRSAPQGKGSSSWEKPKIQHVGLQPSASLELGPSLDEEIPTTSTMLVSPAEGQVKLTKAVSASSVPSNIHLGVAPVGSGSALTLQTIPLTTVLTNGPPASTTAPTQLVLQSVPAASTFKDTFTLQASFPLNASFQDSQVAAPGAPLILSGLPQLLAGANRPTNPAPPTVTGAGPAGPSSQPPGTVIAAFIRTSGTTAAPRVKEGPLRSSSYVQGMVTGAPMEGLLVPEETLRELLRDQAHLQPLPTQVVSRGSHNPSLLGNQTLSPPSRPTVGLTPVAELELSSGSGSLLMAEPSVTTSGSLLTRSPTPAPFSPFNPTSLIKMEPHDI
Sequence of ETV6 (P41212 whole entry): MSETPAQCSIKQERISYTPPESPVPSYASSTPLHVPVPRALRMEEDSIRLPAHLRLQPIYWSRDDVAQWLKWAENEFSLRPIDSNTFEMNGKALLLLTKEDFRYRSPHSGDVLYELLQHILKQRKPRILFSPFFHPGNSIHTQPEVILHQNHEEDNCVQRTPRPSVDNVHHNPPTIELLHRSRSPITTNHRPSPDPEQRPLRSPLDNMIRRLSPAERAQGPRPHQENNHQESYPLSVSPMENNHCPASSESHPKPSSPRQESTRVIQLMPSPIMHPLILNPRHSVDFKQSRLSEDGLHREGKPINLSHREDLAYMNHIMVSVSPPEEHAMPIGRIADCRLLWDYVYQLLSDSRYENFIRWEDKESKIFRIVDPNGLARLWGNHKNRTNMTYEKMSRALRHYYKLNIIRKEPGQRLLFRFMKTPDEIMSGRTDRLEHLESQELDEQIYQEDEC

Regarding ATTCCG, the binding signal in [1] was 1.79 fold enrichment (6-mer frequency, TF over GST control); in [2] it was 1.97 fold enrichment (6-mer frequency, TF over GST control); in [3], 1.52 fold enrichment (6-mer frequency, TF over GST control); in experiment [4], 1.82 fold enrichment (6-mer frequency, TF over GST control); in [5] it was 1.61 fold enrichment (6-mer frequency, TF over GST control); in experiment [6], 1.54 fold enrichment (6-mer frequency, TF over GST control). For the same sequence, the binding signal was 1.79 fold enrichment (6-mer frequency, TF over GST control) in [7]; 1.78 fold enrichment (6-mer frequency, TF over GST control) in experiment [8]; 1.27 fold enrichment (6-mer frequency, TF over GST control) in experiment [9]; 1.81 fold enrichment (6-mer frequency, TF over GST control) in experiment [10]; 1.58 fold enrichment (6-mer frequency, TF over GST control) in experiment [11]; 1.74 fold enrichment (6-mer frequency, TF over GST control) in experiment [12]. Further, the binding signal in experiment [13] is 1.78 fold enrichment (6-mer frequency, TF over GST control); in experiment [14], 1.85 fold enrichment (6-mer frequency, TF over GST control); in experiment [15] it was 1.62 fold enrichment (6-mer frequency, TF over GST control); in experiment [16], 2.17 fold enrichment (6-mer frequency, TF over GST control); in experiment [17], 1.89 fold enrichment (6-mer frequency, TF over GST control); in experiment [18], 1.78 fold enrichment (6-mer frequency, TF over GST control).
